A short description of assay [1]: ATG_GLI_CIS: Attagene CIS-FACTORIAL HepG2 Assay for human Zinc Finger Protein GLI1 (AID 2282945). The following applies: HepG2, Attagene cis-factorial reporter mRNA, GLI element; actives raise or lower the signal. Put shortly: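 Bidirectional curve fits relative to DMSO, using reporter mRNA levels from RT-PCR plus capillary electrophoresis. Cells were HepG2 transiently carrying cis-regulated reporter constructs, harvested 24 h after dosing.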

Assay [2] deals with Bile acid receptor (Homo sapiens) (UniProt Q96RI1). Nature of the assay: ATG_IR1_CIS: Attagene CIS-FACTORIAL HepG2 Assay for human Nuclear Receptor Subfamily 1 Group H Member 4 (NR1H4), IR1 submotif (AID 2282946). The following applies: IR1 reporter transcription, actives raise or lower the signal. Put shortly: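 HepG2 cells transiently transfected with multiplexed cis-element reporter units read endogenous transcription factor activity. After 24 h compound exposure, reporter mRNA was quantified by RT-PCR, fluorescent labelling, HpaI digestion and capillary electrophoresis; bidirectional fitting versus DMSO baseline.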
Chain of Bile acid receptor (Homo sapiens) (Q96RI1 whole entry, looked up): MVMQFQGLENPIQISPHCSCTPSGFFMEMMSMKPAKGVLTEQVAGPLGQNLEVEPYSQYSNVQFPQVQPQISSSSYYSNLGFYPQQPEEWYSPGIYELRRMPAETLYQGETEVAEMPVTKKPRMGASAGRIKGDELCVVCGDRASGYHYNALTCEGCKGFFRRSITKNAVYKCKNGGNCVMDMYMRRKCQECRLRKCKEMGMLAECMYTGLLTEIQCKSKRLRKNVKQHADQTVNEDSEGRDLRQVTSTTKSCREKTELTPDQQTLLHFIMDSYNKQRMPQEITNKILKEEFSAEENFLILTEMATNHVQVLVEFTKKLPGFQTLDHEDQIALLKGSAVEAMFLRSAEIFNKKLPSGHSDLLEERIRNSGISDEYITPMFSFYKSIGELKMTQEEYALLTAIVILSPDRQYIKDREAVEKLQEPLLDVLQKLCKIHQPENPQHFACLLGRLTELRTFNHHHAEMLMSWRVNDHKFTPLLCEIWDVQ

Assay [3] is described as follows: ATG_GRE_CIS: Attagene CIS-FACTORIAL HepG2 Assay for human Glucocorticoid Response Elements (GRE) (AID 2282947). Particulars: HepG2 GRE cis-reporter, Attagene multiplex mRNA; actives raise or lower the signal. Put shortly:
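Reporter transcripts read by RT-PCR with capillary electrophoresis fluorescence after a 24 h chemical exposure of HepG2 cells transiently transfected with multiple cis-element reporter units. Gain or loss fitted against DMSO.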

Assay [4] can be described thus: ATG_ISRE_CIS: Attagene CIS-FACTORIAL HepG2 Assay for human Interferon Regulatory Factor 1 (IRF1) binding to an Interferon-Stimulated Response Element (ISRE) (AID 2282948). Particulars: HepG2 ISRE cis-reporter (Attagene), mRNA transcription readout; actives raise or lower the signal. Put shortly:
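Endogenous transcription factor activity read as reporter transcript abundance via RT-PCR and capillary electrophoresis. HepG2 cells transiently transfected, 24 h chemical exposure. Gain or loss fitted against DMSO baseline.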

Assay [5] in a line: ATG_M_32_CIS: Attagene CIS-FACTORIAL HepG2 Assay for M32 Transcription Factor (Internal Marker) (AID 2282949).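 Note: background control marker of the multiplexed CIS panel rather than a real target.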 Particulars: HepG2 Attagene cis-factorial M32 reporter, mRNA; actives raise or lower the signal. Put shortly:
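HepG2 transfectants (cis-regulated reporter transcription units) dosed 24 h. Reporter mRNA by RT-PCR plus CE, analysed as gain or loss relative to DMSO.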

Assay [6] is described as follows: ATG_M_06_CIS: Attagene CIS-FACTORIAL HepG2 Assay for M06 Transcription Factor (Internal Marker) (AID 2282950). The following applies: HepG2 Attagene CIS-FACTORIAL M06 internal marker reporter; actives raise or lower the signal. Put shortly: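 Read-out is fluorescence of labelled reporter cDNA fragments resolved by capillary electrophoresis after RT-PCR. Cells: HepG2 carrying transfected cis-promoter reporter units, treated 24 h. Gain or loss of signal fitted relative to DMSO.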

Assay [7] has as its target Hepatocyte nuclear factor 6 (Homo sapiens) (UniProt Q9UBC0). Nature of the assay: ATG_HNF6_CIS: Attagene CIS-FACTORIAL HepG2 Assay for human Hepatocyte Nuclear Factor 6 (HNF6) (AID 2282952). The following applies: HepG2 Attagene cis-factorial HNF6 reporter transcription; actives raise or lower the signal. Put shortly: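 Endogenous transcription factor activity in human HepG2 liver cells was captured through cis-regulated reporter constructs. After 24 h treatment, reporter mRNA was measured by RT-PCR with capillary electrophoresis, and activity was fitted in both directions relative to DMSO.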

For assay [8], the target named is Heat shock factor protein 1 (Homo sapiens) (UniProt Q00613). Nature of the assay: ATG_HSE_CIS: Attagene CIS-FACTORIAL HepG2 Assay for human Heat Shock Transcription Factor 1 (HSE) (AID 2282953). The following applies: HepG2 HSE cis-reporter, Attagene RNA transcription; actives raise or lower the signal. Put shortly: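 HepG2, transient MRTU transfection, cis-promoter reporters (endogenous TF activity). 24 h compound. RNA → oligo(dT) RT → PCR → 6-FAM primer extension → HpaI cut → CE. Bidirectional fit vs DMSO.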
Chain of Heat shock factor protein 1 (Homo sapiens) (Q00613 whole entry, looked up): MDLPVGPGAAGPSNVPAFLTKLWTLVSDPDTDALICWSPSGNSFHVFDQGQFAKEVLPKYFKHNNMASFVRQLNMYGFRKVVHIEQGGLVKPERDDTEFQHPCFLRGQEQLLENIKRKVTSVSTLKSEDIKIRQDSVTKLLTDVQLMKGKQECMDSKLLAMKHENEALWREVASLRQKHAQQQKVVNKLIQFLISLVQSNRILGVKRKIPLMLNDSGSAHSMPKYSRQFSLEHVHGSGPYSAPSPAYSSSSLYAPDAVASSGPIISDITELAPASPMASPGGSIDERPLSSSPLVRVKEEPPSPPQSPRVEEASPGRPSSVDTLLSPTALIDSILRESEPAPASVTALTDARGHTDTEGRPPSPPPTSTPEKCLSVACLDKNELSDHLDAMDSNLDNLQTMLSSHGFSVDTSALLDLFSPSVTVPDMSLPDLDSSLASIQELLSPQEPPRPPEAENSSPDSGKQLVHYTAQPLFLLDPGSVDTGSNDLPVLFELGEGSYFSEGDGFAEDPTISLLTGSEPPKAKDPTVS

Assay [9] can be described thus: ATG_MRE_CIS: Attagene CIS-FACTORIAL HepG2 Assay for human Metal Responsive Element (MRE) (AID 2282954). The following applies: HepG2 MRE cis-reporter transcription, Attagene multiplex; actives raise or lower the signal. Put shortly:
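Endogenous MRE-dependent transcription read as reporter mRNA in transiently transfected human HepG2 cells at 24 h. RNA reverse-transcribed, PCR-amplified, labelled and resolved by capillary electrophoresis; gain or loss relative to DMSO.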

Assay [10] can be described thus: ATG_PBREM_CIS: Attagene CIS-FACTORIAL HepG2 Assay for human Phenobarbital-responsive Enhancer Module (PBREM) (AID 2282955). The following applies: HepG2 PBREM cis-reporter, Attagene multiplexed transcription; actives raise or lower the signal. Put shortly:
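HepG2 cells transiently transfected with multiple cis-regulated reporter units measure endogenous transcription factor activity; 24 h compound exposure. Reporter mRNA quantified by RT-PCR, fluorescent labelling, HpaI digestion and capillary electrophoresis; bidirectional fit versus DMSO.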

A short description of assay [11]: ATG_PXRE_CIS: Attagene CIS-FACTORIAL HepG2 Assay for human Pregnane X Receptor Element (PXRE) (AID 2282957). The following applies: HepG2 Attagene CIS-FACTORIAL PXRE reporter, mRNA; actives raise or lower the signal. Put shortly:
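Endogenous transcription factor activity in HepG2 was gauged through induction of reporter mRNA driven by a cis-regulating promoter element, sampled 24 h post-treatment. Activity was fitted in both directions against DMSO negative control.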

The nature of assay [12]: ATG_PPRE_CIS: Attagene CIS-FACTORIAL HepG2 Assay for human Peroxisome Proliferator-activated Response Element (PPRE) (AID 2282958). Particulars: HepG2 PPRE cis-element reporter, Attagene transcription factor profiling; actives raise or lower the signal. Put shortly: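 HepG2 cells are transiently transfected with multiplexed cis-promoter reporter units to report endogenous PPAR activity. After 24 h dosing, reporter mRNA is read by RT-PCR and capillary electrophoresis. Fitting is bidirectional against DMSO.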

Assay [13] in a line: ATG_RORE_CIS: Attagene CIS-FACTORIAL HepG2 Assay for human RAR-related Orphan Receptor Element (RORE) (AID 2282959). The following applies: HepG2 Attagene cis-factorial RORE reporter, mRNA; actives raise or lower the signal. Put shortly:
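HepG2 cells carrying transiently transfected cis-regulated reporter units; RORE-driven reporter mRNA quantified 24 h post-dosing by RT-PCR, 6-FAM primer extension, HpaI digestion and capillary electrophoresis. Bidirectional fit versus DMSO.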

Assay [14] in a line: ATG_Sox_CIS: Attagene CIS-FACTORIAL HepG2 Assay for human SRY-box transcription factor (SOX) (AID 2282960). The following applies: HepG2 Attagene cis-factorial SOX reporter, mRNA; actives raise or lower the signal. Put shortly:
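HepG2 cells transiently transfected with multiple cis-regulated reporter units, then dosed for 24 h. Reporter mRNA quantified by RT-PCR, fluorescent labelling, HpaI digestion and capillary electrophoresis; bidirectional fit versus DMSO.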

The target in assay [15] is Transcription factor Sp1 (Homo sapiens) (UniProt P08047). The experiment in a line: ATG_Sp1_CIS: Attagene CIS-FACTORIAL HepG2 Assay for human Specificity Protein 1 (Sp1) (AID 2282961). Particulars: HepG2 Sp1 cis-reporter transcription, actives raise or lower the signal. Put shortly: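 HepG2 cells transiently transfected with multiplexed cis-regulated reporter constructs, chemical exposure 24 h. Reporter mRNA quantified by RT-PCR with capillary electrophoresis; bidirectional fit relative to DMSO.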
Chain of Transcription factor Sp1 (Homo sapiens) (P08047 whole entry, looked up): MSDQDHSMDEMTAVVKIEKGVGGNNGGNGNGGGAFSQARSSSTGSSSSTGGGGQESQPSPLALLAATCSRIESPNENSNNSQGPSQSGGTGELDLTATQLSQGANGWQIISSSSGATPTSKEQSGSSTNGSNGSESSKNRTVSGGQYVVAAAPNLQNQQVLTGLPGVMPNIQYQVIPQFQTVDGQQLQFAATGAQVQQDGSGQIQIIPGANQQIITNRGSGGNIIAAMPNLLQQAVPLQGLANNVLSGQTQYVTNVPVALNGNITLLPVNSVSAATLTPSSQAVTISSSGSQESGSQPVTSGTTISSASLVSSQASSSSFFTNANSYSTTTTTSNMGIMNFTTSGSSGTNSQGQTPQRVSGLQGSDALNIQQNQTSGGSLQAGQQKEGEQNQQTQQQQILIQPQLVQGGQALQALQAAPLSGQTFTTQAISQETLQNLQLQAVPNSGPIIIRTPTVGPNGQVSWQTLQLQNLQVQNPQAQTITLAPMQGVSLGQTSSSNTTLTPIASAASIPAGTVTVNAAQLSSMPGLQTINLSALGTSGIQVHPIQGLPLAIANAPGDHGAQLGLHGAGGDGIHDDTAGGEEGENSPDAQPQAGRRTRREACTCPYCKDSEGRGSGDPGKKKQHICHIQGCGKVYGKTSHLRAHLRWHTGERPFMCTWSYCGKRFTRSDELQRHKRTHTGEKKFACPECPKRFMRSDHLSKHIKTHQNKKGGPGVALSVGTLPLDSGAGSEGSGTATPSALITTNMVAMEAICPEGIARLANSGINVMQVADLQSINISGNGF

Assay [16] in a line: ATG_SREBP_CIS: Attagene CIS-FACTORIAL HepG2 Assay for human Sterol Regulatory Element Binding (SREBP) (AID 2282962). The following applies: HepG2 Attagene cis-factorial SREBP reporter, mRNA; actives raise or lower the signal. Put shortly: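 Endogenous SREBP activity read as cis-element-driven reporter transcript in transiently transfected HepG2, 24 h post-dosing; quantified via RT-PCR plus capillary electrophoresis of fluorescent fragments. Gain or loss of signal fitted relative to DMSO baseline.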

Assay [17] has as its target Signal transducer and activator of transcription 3 (Homo sapiens) (UniProt P40763). The experiment in a line: ATG_STAT3_CIS: Attagene CIS-FACTORIAL HepG2 Assay for human Signal Transducer and Activator of Transcription 3 (STAT3) (AID 2282963). The following applies: HepG2, Attagene cis-factorial STAT3 reporter transcription; actives raise or lower the signal. Put shortly: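 Readout is reporter transcript quantified by RT-PCR and capillary electrophoresis, with 6-FAM primer extension and HpaI digestion. Total RNA is taken 24 h after dosing transiently transfected HepG2 carrying cis-regulated reporter units. Bidirectional fit against DMSO.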

A short description of assay [18]: ATG_TA_CIS: Attagene CIS-FACTORIAL HepG2 Assay for human TA Basal Promoter (AID 2282964). The following applies: HepG2 Attagene CIS-factorial TA basal promoter reporter; actives raise or lower the signal. Put shortly: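 Read-out: fluorescent reporter-transcript fragments resolved by capillary electrophoresis after RT-PCR and HpaI digestion. Source: HepG2 cells carrying transiently transfected multi-reporter cis constructs, treated 24 h. Endpoint fitted bidirectionally relative to DMSO.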

In assay [19] the target is Paired box protein Pax-6 (Homo sapiens) (UniProt P26367). The experiment in a line: ATG_Pax6_CIS: Attagene CIS-FACTORIAL HepG2 Assay for human Paired Box 6 (PAX6) (AID 2282956). Particulars: HepG2 CIS-FACTORIAL PAX6 reporter transcription, RNA readout; actives raise or lower the signal. Put shortly: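 Read-out is reporter transcript level, measured by RT-PCR with fluorescent primer extension and capillary electrophoresis after 24 h dosing of transfected HepG2 cells. Activity in either direction fitted relative to DMSO control.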
Chain of Paired box protein Pax-6 (Homo sapiens) (P26367 whole entry, looked up): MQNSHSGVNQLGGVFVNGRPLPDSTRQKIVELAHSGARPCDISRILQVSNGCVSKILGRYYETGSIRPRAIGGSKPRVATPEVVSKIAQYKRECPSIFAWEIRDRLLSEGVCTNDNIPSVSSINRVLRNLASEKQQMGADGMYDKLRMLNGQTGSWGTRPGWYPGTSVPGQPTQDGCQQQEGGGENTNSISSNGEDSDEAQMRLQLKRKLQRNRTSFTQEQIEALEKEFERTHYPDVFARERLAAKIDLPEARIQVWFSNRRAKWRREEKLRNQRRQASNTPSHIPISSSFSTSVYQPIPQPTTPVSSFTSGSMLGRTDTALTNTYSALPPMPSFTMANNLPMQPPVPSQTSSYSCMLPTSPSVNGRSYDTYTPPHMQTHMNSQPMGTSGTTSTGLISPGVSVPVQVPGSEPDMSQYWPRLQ

The source made the active and inactive calls. Rule for the calls: active = hit-call score of the fitted dose curve at least 0.9, where 1 is the maximum; inactive = score below 0.9.

Chain of Hepatocyte nuclear factor 6 (Homo sapiens) (Q9UBC0 whole entry, looked up): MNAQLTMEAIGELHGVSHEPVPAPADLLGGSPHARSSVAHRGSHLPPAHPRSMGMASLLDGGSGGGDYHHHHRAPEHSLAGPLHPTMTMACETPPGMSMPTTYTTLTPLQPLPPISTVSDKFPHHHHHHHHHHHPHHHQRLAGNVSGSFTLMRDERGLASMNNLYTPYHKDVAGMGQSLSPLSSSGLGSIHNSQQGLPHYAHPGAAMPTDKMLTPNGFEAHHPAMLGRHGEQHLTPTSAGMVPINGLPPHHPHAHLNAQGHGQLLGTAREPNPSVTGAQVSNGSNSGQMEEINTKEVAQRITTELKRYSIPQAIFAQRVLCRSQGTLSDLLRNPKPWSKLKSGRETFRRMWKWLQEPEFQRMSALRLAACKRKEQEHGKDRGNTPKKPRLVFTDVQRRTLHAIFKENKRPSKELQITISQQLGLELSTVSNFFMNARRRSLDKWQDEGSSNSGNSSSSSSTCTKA
Chain of Signal transducer and activator of transcription 3 (Homo sapiens) (P40763 whole entry, looked up): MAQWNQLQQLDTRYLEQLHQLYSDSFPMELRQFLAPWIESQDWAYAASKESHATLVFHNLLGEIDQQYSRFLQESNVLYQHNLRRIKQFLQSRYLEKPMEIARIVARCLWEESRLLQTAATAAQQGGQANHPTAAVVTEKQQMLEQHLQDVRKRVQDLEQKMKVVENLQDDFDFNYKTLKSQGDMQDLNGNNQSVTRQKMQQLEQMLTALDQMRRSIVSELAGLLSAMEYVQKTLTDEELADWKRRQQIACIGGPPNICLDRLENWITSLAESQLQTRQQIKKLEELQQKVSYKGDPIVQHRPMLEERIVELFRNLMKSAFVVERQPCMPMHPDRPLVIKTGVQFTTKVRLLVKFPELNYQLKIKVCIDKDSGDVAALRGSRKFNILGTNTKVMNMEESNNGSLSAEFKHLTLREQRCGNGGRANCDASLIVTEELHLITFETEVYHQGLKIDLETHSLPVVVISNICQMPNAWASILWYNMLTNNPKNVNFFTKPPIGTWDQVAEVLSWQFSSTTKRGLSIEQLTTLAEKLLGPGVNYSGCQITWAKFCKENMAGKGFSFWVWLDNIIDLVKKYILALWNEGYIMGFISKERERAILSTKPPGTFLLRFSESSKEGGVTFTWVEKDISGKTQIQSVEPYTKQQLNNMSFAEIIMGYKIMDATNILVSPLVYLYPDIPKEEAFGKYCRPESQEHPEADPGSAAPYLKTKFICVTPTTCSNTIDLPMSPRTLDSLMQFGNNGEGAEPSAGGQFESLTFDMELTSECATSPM

In the case of `CCCCC(CC)COC(=O)c1ccc(N(C)C)cc1` (stereo not drawn), the outcome in assay [1], in [2], in assay [3], in [4], in assay [5] and in [6] was inactive. Further, the molecule was classed as inactive in [7], in assay [8], in [9], in [10], in [13] and in assay [14]. Also, the molecule was classed as inactive in assay [15], in assay [16], in assay [17] and in assay [18]. Moreover, the AC50 (in general, the midpoint of the concentration-response curve, whichever way the signal moves) in [11] was 8.25 µM (active); in [12], 32.6 µM (active).
Consider `CC(C)CC=C(C=O)c1ccccc1`, for which the result in assay [1], in assay [2], in [3], in assay [4], in [5] and in assay [6] was inactive. Moreover, the result in assay [7], in assay [8], in assay [9], in assay [10], in assay [19] and in [12] was inactive. Moreover, the outcome in assay [13], in assay [14], in assay [15], in [16], in assay [17] and in assay [18] was inactive. In addition, the AC50 in assay [11] was 0.956 µM (active).
With `Nc1c(Br)cc([N+](=O)[O-])cc1Br`, the call in assay [1], in assay [2], in assay [3], in assay [4], in assay [5] and in assay [6] was inactive. Besides, the molecule was classed as inactive in assay [7], in assay [8], in [9], in [10], in [19] and in assay [12]. In addition, the outcome in assay [13], in assay [14], in [15], in [16], in assay [17] and in assay [18] was inactive. Further, the concentration at half-maximal activity (AC50) in assay [11] was 26.7 µM (active).
In the case of `CCCCCCCC/C=C\CCCCCCCC(=O)N(C)CC(=O)O`, the outcome in [1], in [2], in assay [3], in [4], in assay [5] and in assay [6] was inactive. Also, the molecule was called inactive in assay [7], in [8], in assay [9], in assay [10], in [13] and in [14]. Further, the result in [15], in assay [17] and in assay [18] was inactive. For the same molecule, the AC50 was 16 µM (active) in [11], 3.73 µM (active) in assay [12] and 11.1 µM (active) in [16].
Take `NC(=O)C(F)(F)C(F)(F)C(F)(F)F`: the result in assay [1], in assay [2], in [3], in assay [4], in assay [5] and in [6] was inactive. The outcome in assay [7], in [8], in assay [9], in [10], in assay [19] and in assay [11] was inactive. For the same molecule, the molecule was classed as inactive in assay [12], in assay [13], in assay [14], in assay [15], in [16] and in assay [17]. For the same molecule, the outcome in assay [18] was inactive.
For `CC(C)OC(=O)COc1ccc(Cl)cc1Cl`, the outcome in [1], in assay [2], in assay [3], in assay [4], in assay [5] and in assay [6] was inactive. For the same molecule, the outcome in assay [7], in assay [8], in assay [9], in assay [10], in assay [12] and in assay [13] was inactive. Also, the outcome in [14], in assay [15], in assay [16] and in assay [18] was inactive. Further, the AC50 in assay [11] was 68.8 µM (active).
As to `O=C1OC(=O)c2ccc3c4c(ccc1c24)C(=O)OC3=O`, the molecule was classed as inactive in assay [1], in [2], in assay [3], in assay [4], in assay [5] and in [6]. Besides, the molecule was classed as inactive in assay [7], in [8], in [9], in [10], in [11] and in assay [12]. The call in assay [13], in assay [14], in assay [15], in [16], in [17] and in assay [18] was inactive.

Values taken from PubChem BioAssay (EPA / NIEHS).
